FMDV antiviral = antivirals against foot and mouth disease virus; hit rate 1.2% among 410,000; Potency, µM (doses to about 57.9 µM), without a hit: at the top dose activity change, negative = inhibition, usual class: inhibitors; AID 1159524; FMDV antiviral cell-based qHTS; calls by dose curve; tested in HEK293T cells; further: read-out not given here; potency means the concentration at half of the fitted maximal effect; nearly all actives have a fitted effect of over 45% in size
MARV entry inh = inhibitors of Marburg virus binding or cell entry | Marburg virus pseudotyped entry inhibition, cell reporter | hit rate 1.8% among 300,000 | AID 540276 | Potency, µM (highest dose often 37.8 µM), inactives show at the top dose activity change, negative = inhibition, most hits filed as inhibitors; calls by dose curve; tested in HEK293 cells; further: potency means the concentration at half of the fitted maximal effect
HCMV antiviral = inhibitors of human cytomegalovirus. AID 1259415. activity change, negative = inhibition, % at 57.5 µM. HFF cells, HCMV-luciferase reporter, 72 h; active compounds read low. hit rate 4.5% among 410,000; in the data active means activity change below about -60%; inconclusive means no clear call, values can overlap the other calls; inactive means above about -39%
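Steps: HFFs plated, 16 h 37C; compounds added; HCMV-luciferase added to MOI 1 PFU/cell; 72 h 37C; OneGlo reagent, 5 min room temperature; luminescence read, normalized to controls.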
VACV mCherry inh = inhibitors of vaccinia virus infection (mCherry reporter signal) | Vaccinia virus mCherry reporter infection, fluorescence | Potency, µM (top dose mostly 36.5 µM), for the others: at the top dose activity change, negative = inhibition, actives largely listed as inhibitors | hit rate 0.63% among 310,000 | AID 720579; calls by dose curve; tested in A549 cells; further: potency means the concentration at half of the fitted maximal effect; nearly all actives have a fitted effect of over 35% in size
Vaccinia Venus = vaccinia inhibition (Venus reporter). Vaccinia virus Venus reporter expression, fluorescence. Potency, µM (highest dose often 36.5 µM), for the others: at the highest dose activity change, negative = inhibition, usual class: inhibitors. hit rate 0.46% among 330,000; calls by dose curve; tested in A549 cells; further: potency means the concentration at half of the fitted maximal effect; nearly all actives have a fitted effect of over 30% in size
LASV entry inh = inhibitors of Lassa virus binding or cell entry. Lassa virus pseudotype entry inhibition, cell reporter. Potency, µM (top dose mostly 37.9 µM), without a hit: at the highest dose activity change, negative = inhibition, actives largely listed as inhibitors. hit rate 1.2% among 300,000. AID 540256; calls by dose curve; tested in HEK293 cells; further: potency means the concentration at half of the fitted maximal effect; nearly all actives have a fitted effect of over 50% in size
* = called active by the depositor; i = inactive; ? = inconclusive; nt = no result shown; [ ] = dose if it differs, or a comment. An excerpt weighted towards active compounds, which were near 6.5% of everything screened. On the % scale 0 is the no-effect control and ±100 the full control effect.

SMILES | FMDV antiviral | MARV entry inh | HCMV antiviral | VACV mCherry inh | Vaccinia Venus | LASV entry inh
CC(=O)Nc1cccc2c1Cc1ccccc1-2 | 82% | nt | nt | nt | nt | nt
Clc1ccc(-c2noc3ncnc(NCCc4ccccc4)c23)cc1 | -9% | nt | ? | -1% | 2% | 4µM*
Cc1cccc(C)c1N=CN1c2ccccc2-n2cccc2C1c1ccccc1 (centres undefined) | nt | nt | -4 | nt | nt | nt
CCCCNC(=O)Cn1nc(Cc2ccncc2)c2ccccc2c1=O | -21% | nt | -62* | nt | nt | nt
CCC(=O)NC(/C=C/c1ccccc1)c1cc([N+](=O)[O-])c2cccnc2c1O (centres undefined) | nt | nt | 27 | nt | nt | nt
O=C1c2sc3nc4ccccc4n3c2C(=O)N1c1ccccc1Cl | -30% | -21% | -13 | -19%[1.46 µM] | -14% | 27%
COc1ccc(S(=O)(=O)N2CCC[C@H]2C(=O)N2CCC[C@H]2C(=O)N[C@H](C)c2ccccc2)cc1C | -23% | nt | 2 | i | 5% | nt
Cn1cc(Br)c(C(=O)NNC(=O)c2ccc(Br)cc2)n1 | 22% | 22% | 48 | -9% | -12% | 3%
CCOC(=O)c1c(NC(C)=O)c2c3c(sc2n1Cc1nc(-c2ccccc2C)oc1C)CCCC3 | -6% | nt | 5 | -15% | 2% | 0%[46.1 µM]
O=S1(=O)CCC(NC(=S)NC2CCS(=O)(=O)C2)C1 (centres undefined) | 7% | ? | -4 | i | -8% | ?
Nc1[nH]nc2nc(NCc3ccccc3)c3c(c12)CCN(Cc1ccccc1)C3 | -22% | ? | 1 | -19% | 0% | 13µM*
FC(F)(F)c1ccc(N2CCN(Cc3ccc4c(c3)OCO4)CC2)nc1 | 0% | 2% | -64* | i | -22% | -2%
O=C(Cc1cccc2ccccc12)Nc1ccccc1C(=O)O | 42% | 15µM* | ? | nt | nt | ?
CCC(CC)C(=O)NN(C(=O)c1ccncc1)C1CC(=O)N(c2ccccc2)C1=O (centres undefined) | -11% | 14%[46.1 µM] | 23 | i | 11% | 28%[46.1 µM]
COc1ccc(C(=O)O/N=C(\N)c2ccccn2)c(OC)c1 | -57% | ? | -75* | -3% | -17% | ?
CC(=O)C1=C(O)C(=O)N(c2ccc(O)cc2)C1c1ccc(C)cc1 (centres undefined) | -9% | 6%[46.1 µM] | -12 | -3% | -5% | -1%[46.1 µM]
O=C(Nc1nc(-c2ccc([N+](=O)[O-])cc2)cs1)c1c(F)cccc1F | -17% | -17% | -12 | nt | nt | ?
O=C(Cc1ccccc1)N/N=C/c1ccccn1 | nt | 15% | -84* | -3% | -18% | 5%
COc1cc(-c2noc(-c3ccc(NCC4CCCO4)c([N+](=O)[O-])c3)n2)cc(OC)c1OC (centres undefined) | 11µM* | -1%[46.1 µM] | -3 | -11% | -9% | 4%[46.1 µM]
CN1C(=O)C(n2ccc3ccccc32)c2cc(Cl)ccc21 (centres undefined) | nt | nt | -6 | nt | nt | nt
CCOC(=O)C1=CN(CC)S(=O)(=O)NC1c1ccccc1 (centres undefined) | 0% | nt | -82* | -29% | -6% | nt
CN(C)C(=O)c1ccc(-c2cc3c(Nc4ccc(OC(F)(F)F)cc4)nccc3n2C)cc1 | nt | nt | -25 | nt | nt | nt
N#Cc1cccc(-c2cncnc2-n2ccnc2)c1 | -14% | nt | nt | i | -2% | nt
COc1ccc(-c2csc(NC(=O)c3ccccc3S(C)(=O)=O)n2)cc1 | 25µM* | ? | ? | i | -7% | ?
CC(C)C[C@H](N)c1nnc(S(=O)(=O)Cc2ccc(F)cc2)o1 | 22µM* | ? | nt | nt | -10% | ?
CC(=O)CC(c1ccccc1)c1c(O)c2ccccc2oc1=O (centres undefined) | -6% | nt | -14 | -14% | -15% | nt
CCOc1ccc(CCNC(=O)c2cc3sccc3n2CC)cc1OCC | ? | ? | -27 | -3% | -13% | 15µM*
CCN(CC)CCNC(=O)CCc1c(C)nc2c(c(C)nn2-c2ccc(C)c(C)c2)c1C | -17% | nt | -98* | nt | nt | nt
COc1ccc(OC)c(/C=C/c2ccc3cccc(O)c3n2)c1 | nt | nt | -65* | nt | nt | nt
CCOC(=O)C1CCCN(Cc2ccc(OCC)cc2)C1 (centres undefined) | nt | -28% | 8 | i | 0% | 8%
